Our source for the manual score values is PubChem BioAssay AID623911 (Vanderbilt High Throughput Screening Facility, 2012).

In all, about 2,100 compounds went through this assay and about 770 (37%) were called active. The list shows a part of the results. A number with no mark means an inactive call.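 Rule for the calls: active = by-eye trace score of 1 for enhancers or -1 for inhibitors, so actives lie on both sides (some results past the limit were not filed as active); inactive = score 0, or 3 fluorescent, or 4 baseline rise.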

Chain of G protein-activated inward rectifier potassium channel 2 (Homo sapiens) + G protein-activated inward rectifier potassium channel 1 (Homo sapiens) (P48051 whole entry, looked up): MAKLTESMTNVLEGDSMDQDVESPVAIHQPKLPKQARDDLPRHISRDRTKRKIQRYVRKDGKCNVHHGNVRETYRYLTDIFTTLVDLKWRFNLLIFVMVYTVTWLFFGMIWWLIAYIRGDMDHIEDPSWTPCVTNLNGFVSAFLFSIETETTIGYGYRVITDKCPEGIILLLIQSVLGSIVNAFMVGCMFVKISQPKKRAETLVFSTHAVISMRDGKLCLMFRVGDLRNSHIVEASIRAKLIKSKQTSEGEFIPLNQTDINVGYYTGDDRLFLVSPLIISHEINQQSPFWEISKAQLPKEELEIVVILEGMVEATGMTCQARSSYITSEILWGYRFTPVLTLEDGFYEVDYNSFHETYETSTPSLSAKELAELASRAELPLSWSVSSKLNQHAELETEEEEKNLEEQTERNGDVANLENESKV
Chain of G protein-activated inward rectifier potassium channel 2 (Homo sapiens) + G protein-activated inward rectifier potassium channel 1 (Homo sapiens) (P48549 whole entry, looked up): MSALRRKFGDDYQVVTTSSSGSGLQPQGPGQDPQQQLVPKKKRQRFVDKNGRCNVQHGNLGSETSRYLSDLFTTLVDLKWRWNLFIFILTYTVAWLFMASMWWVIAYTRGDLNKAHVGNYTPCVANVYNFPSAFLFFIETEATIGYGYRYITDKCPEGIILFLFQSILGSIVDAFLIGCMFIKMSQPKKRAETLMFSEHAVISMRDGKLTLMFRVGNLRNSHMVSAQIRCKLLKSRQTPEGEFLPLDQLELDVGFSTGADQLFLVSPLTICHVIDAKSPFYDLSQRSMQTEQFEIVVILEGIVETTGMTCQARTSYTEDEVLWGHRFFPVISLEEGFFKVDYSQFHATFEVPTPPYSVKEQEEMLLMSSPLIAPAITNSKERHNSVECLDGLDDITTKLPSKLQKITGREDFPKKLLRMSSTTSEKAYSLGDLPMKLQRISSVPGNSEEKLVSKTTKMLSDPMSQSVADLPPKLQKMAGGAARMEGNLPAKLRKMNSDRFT

The test concerns the target G protein-activated inward rectifier potassium channel 2 (Homo sapiens) + G protein-activated inward rectifier potassium channel 1 (Homo sapiens) (UniProt P48051+P48549). The test can be described thus: GIRK1/2 thallium flux modulators, retest, confirmation, cell-based, HEK293 rmGlu8/hGIRK1/2, FluoZin-2 (AID 623911). To be noted: HEK293 rmGlu8/hGIRK1/2, thallium flux FluoZin-2; actives lie on both sides; glutamate co-added at its EC20 level.
For `CC(C)CC(NS(=O)(=O)c1ccc2c(c1)oc(=O)n2C)C(=O)NC1CCCc2ccccc21` (configuration not stated), the manual score was 0.

Regarding `O=C(NC(=S)N1CCCc2ccccc21)c1ccc(Cl)cc1`, the manual score was 1 (active). As for `COc1cccc(CNc2nc3ccccc3n2CCN2CCCCC2)c1OC`, the figure is -1 (active); as for `Cc1cc2c(cc1C)C(=O)NC(C)(C)C2`, 0. As for `COc1cccc(-n2c(SCC(=O)NCCC3=CCCCC3)nc3n[nH]c(C)c3c2=N)c1`, the figure is -0.5; as for `CCN(c1ccccc1)S(=O)(=O)c1ccc(NC(=S)NC(=O)c2ccc(Br)o2)cc1`, 1 (active); as for `O=C(Nc1cccc(Cl)c1)Nc1nccs1`, 1 (active). As for `COc1ccc(NC2=Nc3cccc4cccc2c34)cc1OC`, the figure is 0; as for `CC(C)CCOP(=O)(c1ccc(N(C)C)cc1)C(O)c1ccccn1` (configuration not stated), 0; as for `CCOC(=O)C1=C(CC)Nc2ccccc2N=C1NC(=O)c1ccc(S(=O)(=O)N(C)C)cc1`, 0. For `O=C(NC(=S)NCC1COc2ccccc2O1)c1ccccc1` (configuration not stated), the manual score is 0. As for `CCCC(=O)Nc1ccc(NC(=O)C23CC4CC(CC(C4)C2)C3)cn1`, the figure is 0.

In the case of `COc1ccc(-c2nnc(NC(=O)c3ccc(S(=O)(=O)N4COCC4(C)C)cc3)o2)cc1`, the manual score was 1 (active).

In the case of `O=C(c1ccco1)N1CCN(C(=O)c2cnn3c2NC(c2cccs2)CC3C(F)(F)F)CC1` (configuration not stated), the manual score is 0. As for `CN(CCC#N)C(=O)CSc1ncnc2sc(-c3ccccc3)cc12`, the figure is 0; as for `COc1ccc(S(=O)(=O)NCCC(=O)NC2CCCCCCC2)cc1`, 0; as for `COc1ccc(OCc2nc(N)nc(Nc3ccccc3)n2)cc1`, 0. As for `Cc1ccc(-c2nnn(CC(=O)NC3CC4CCC3C4)n2)cc1` (configuration not stated), the figure is 1 (active); as for `COc1ccccc1N=Cc1nc(-c2ccccc2)oc1OC(C)=O`, 0. As for `COc1cccc(NC(=O)CC2COc3ccccc3O2)c1` (configuration not stated), the figure is 1 (active); as for `COC(=O)c1ccc(NS(=O)(=O)c2ccc(SC)cc2)cc1`, 0. Take `CCCCOc1cccc(OCCCC)c1C(=O)Nc1cc(C)on1`: the manual score is -1 (active). In the case of `CSc1nc(N2CCOCC2)c2c(c1C#N)CC(C)(C)OC2`, the manual score was -0.5. As for `Cc1c(C)[n+](=O)c2c(n1[O-])CCC2`, the figure is 0; as for `COc1cc(NC(=O)CS(=O)(=O)c2ccc(C)cc2)cc(OC)c1OC`, 0. As for `COc1ccc(C2CC(c3ccc(Cl)c(Cl)c3)Nc3nc(N)nn32)cc1` (configuration not stated), the figure is 1 (active); as for `c1cc2c(cc1C1=Nn3c(nnc3C3CCCCC3)SC1)OCO2`, 0; as for `C=CCOc1cccc(C2/C(=C(/O)c3ccc(C)cc3)C(=O)C(=O)N2CCN2CCOCC2)c1` (configuration not stated), 0. As for `CCOC(=O)Cc1csc(NC(=S)NC(=O)C(C)(C)C)n1`, the figure is 1 (active); as for `Nc1c(C(O)(C(F)(F)F)C(F)(F)F)ccc2ccccc12`, 0. As for `Cc1ccc(C)c(NC(=S)NNC(=O)c2csc3c2CCC(C)C3)c1` (configuration not stated), the manual score was 1 (active). As for `CCc1ccc(/C=C/C(=O)C2C(=O)c3ccccc3C2=O)cc1`, the figure is 1 (active).
